# Data from ChEMBL document CHEMBL4888484, “Replenishing the malaria drug discovery pipeline: Screening and hit evaluation of the MMV Hit Generation Library 1 (HGL1) against asexual blood stage Plasmodium falciparum ,using a nano luciferase reporter read-out” (2022).
# Out of some 4,800 compounds screened, about 420 (8.8%) showed an effect of 50% or more. What follows is part of a selection rich in strong results, with near analogues and random picks from the rest.
# System: Plasmodium falciparum
# Assay: Confirmatory screen in NF54 nanoGlo assay, in single point, at 2uM, 72h
# Format: functional, Erythrocyte
# Conditions: timepoint 72 hour
row,SMILES,% Inhibition
1,CCCCN(CC)CCNC(=O)C1CCN(C2=NS(=O)(=O)C(c3ccc(OC)cc3)=C2C)CC1,32%
2,COC1(C)CC(NC(=O)C(C(C)C)N2CCCS2(=O)=O)C1(C)C (stereo not drawn),-9%
3,Cc1cc(N2CC(OCc3ccccc3)C2)nc(Nc2cccc(O)c2)n1,96%
4,c1ccc(CCNc2nc(-c3ccccn3)cs2)cc1,12%
5,CN(C(=O)Cc1cc(Br)ccc1F)c1nncn1C,9%
6,COc1ccc2[nH]c(-c3nnc(Cn4c(C)cc5ccccc54)s3)cc2c1,2%
7,CC(NCCn1cccn1)C(=O)N1c2ccccc2CC1C (stereo not drawn),-10%
8,C[C@H]1CC(C)(C)N(C)c2ccc(/C=C/c3c(C(=O)O)cnc4ccnn34)cc21,7%
9,Cc1ccsc1NC(=O)OC(C)(C)C,1%
10,O=C(C[C@H]1CCN(C(=O)c2cc(F)ccc2F)C1)NC1CC1,-2%
11,CC(C(=O)N1N=CCC1(O)C(F)(F)F)n1nc(C(F)(F)F)cc1C1CC1 (stereo not drawn),-1%
12,CCN(C(=O)Cn1cc(-c2ccccc2)c2ncn(CC)c(=O)c21)c1ccccc1,75%
13,O=C(Cc1ccccc1)Nc1c2c(nc3c1CCC3)CCCC2,3%
14,CC(C)C(=O)N1CC[C@H](CC(=O)NCc2ccncc2)C1,0%
15,CCOCCCNC/C=C/c1ccccc1,-5%
16,CCc1ccc(CN2CCC[C@H](c3ncc[nH]3)C2)nc1,52%
17,Cc1cnccc1NCCNC1CCN(c2ccc3c(c2)CCC3)CC1,72%
18,CCOC(=O)CNc1ccc(F)c(Cl)c1,-6%
19,N#Cc1ccc(S(=O)(=O)N2C3CCC2CC(O)C3)o1 (stereo not drawn),-11%
20,CC(=O)N1CCCN(S(=O)(=O)Cc2ccccc2Cl)CCNC(=O)[C@@H]2CCC[C@@H]21,0%
21,CN(Cc1cccnc1)c1ccc(S(=O)(=O)C(F)F)cc1,-5%
22,COc1ccc(-c2noc(Cn3c(=O)c4ccccc4n(CC(=O)Nc4cc(C)ccc4C)c3=O)n2)cc1,0%
23,CC[n+]1c(C)sc2cc(-c3ccccc3)sc21,-15%
24,Cc1c(Cl)c(C(F)(F)F)nn1[C@@H](C)C(=O)NC1CCN(C(C)C)CC1,-4%
25,O=C(c1cncc(Br)c1)N1CC[C@H](c2nc(C3CCOCC3)no2)C1,-2%

row,SMILES,% Inhibition
1,CC(=O)c1cc(-c2cc(O)cc(CC[C@H]3CCCCN3)c2)ccc1O,78%
2,C[C@H]1CS(=O)(=O)C[C@H]1NC(=O)Nc1ccc2ccoc2c1,-5%
3,O=C(NCc1cccnc1)c1cnn2c3c(cnc12)CCCC3,-4%
4,COc1cc(CNCc2cccs2)ccc1OCc1ccccc1C,-7%
5,CC1CCN(C[C@@H](O)CNc2nnc(C(F)(F)F)s2)CC1,-10%
6,CCNC(=O)c1csc(COc2ccc3c(c2)[C@H](c2ccc(C)cc2)N(C(=O)CC(C)C)CC3)n1,36%
7,Cc1c(C(=O)c2ccc(Cl)c(Cl)c2)sc2nc3cc(F)c(F)cc3n12,-11%
8,CCN1CCN(C2CCN(c3ncc(F)c(OC)n3)CC2)CC1,48%
9,CCCN1C(=O)c2ccccc2N2C(=O)CC[C@@]12C(=O)Nc1ccc(OC)cc1,92%
10,CC1CCC(c2noc([C@H]3CCO[C@@H]3c3cncc(Br)c3)n2)CC1 (stereo partly drawn),52%
11,Cc1c(S(=O)(=O)N2CCC[C@H](C(=O)NC3CC3)C2)cnn1C,-4%
12,Oc1c(-n2cncn2)cnc2ncnn12,-7%
13,O=C(Cn1cnc2ccc(Cl)cc2c1=O)NCc1ccc2c(c1)OCO2,-5%
14,CC(C)(CC(=O)Nc1ccc2oc(C3CC3)nc2c1)C(=O)O,-2%
15,CCc1nc(C)nc(N2CCN(C[C@H](O)COc3ccccc3C)CC2)c1Cc1cccc(C)c1,7%
16,Cc1ccc(S(=O)(=O)N2CCN(C(=O)N3CCOCC3)[C@@H]2C)cc1,-8%
17,COc1cc(OC)nc(-n2nc(C)cc2C(=O)Nc2ccc(Cl)cc2)n1,10%
18,N#C[C@@H](C(=O)NCc1cccnc1)c1nc(-c2ccccc2)cs1,-1%
19,CN(C)CCNCc1ccc(Cl)c(Cl)c1,-11%
20,C[C@H](Oc1ccccc1)C(=O)N1CCC(c2nc(-c3ccc4c(c3)OCO4)no2)CC1,6%
21,CC1CC(Nc2ncnc3cc(Br)ccc23)CCN1C (stereo not drawn),96%
22,NC(=O)C1CCN(CCC(=O)N2CCc3cc4ccc3[C@@H]2c2cccc(c2)OCCCNC(=O)c2cc(ccc2O)O4)CC1,96%
23,CCn1cc2c(n1)c(=O)n(Cc1ccc(C)cc1)c(=O)n2CC(=O)Nc1ccc(C)cc1C,-10%
24,C=CCN1CCN(c2nccn3nc(-c4ccc(Cl)cc4)cc23)CC1,-3%
25,CCN(CC)CCn1c2ccccc2n2cc(-c3ccc(Br)cc3)nc12,59%

row,SMILES,% Inhibition
1,O=c1[nH]c2cc3c(cc2c(=O)n1Cc1nc(-c2ccc(Cl)cc2)no1)OCO3,-1%
2,NC(=O)C(=O)Nc1ccccc1C(F)(F)F,-8%
3,Cc1cc(CN(C)Cc2nccn2C)ccc1N1CCCCC1,-1%
4,Cc1ccc(Cc2nc(N3CCCN(C(=O)CCc4ccccc4)CC3)c3cnn(-c4ccccc4)c3n2)cc1,1%
5,Cc1cccc(CNC(=O)NC2CCOC2c2ccc(Cl)cc2)n1 (stereo not drawn),-15%
6,COc1cccc(CNCCN2CCOCC2)c1OCc1ccc(Cl)cc1Cl,7%
7,Cc1cnc(CNC(=O)Nc2nnc3ccccn23)s1,-13%
8,Cc1ccc(NC(=O)c2c(C)nc3sc(C(=O)NCc4ccccc4)c(N)c3c2-c2ccccc2Cl)c(C)c1,77%
9,O=C1CCC(=O)N1c1cnn(Cc2ccccc2)c1,1%
10,C[C@H]1CN(Cc2cc3c(cc2Br)OCO3)CCN1S(C)(=O)=O,-2%
11,O=C(N[C@H](c1ccccc1)C1CC1)N1CCN(S(=O)(=O)c2cccc(F)c2)CC1,4%
12,CCn1nccc1C(=O)NC1CCN(c2nnc3ccc(Cl)cn23)CC1,0%
13,CCC1CN(CCCN2C(=O)CNC2=O)CCC1c1ccccc1 (stereo not drawn),0%
14,COc1cc(C(=O)Nc2ccc3sc(NC(=O)c4cc(OC)c(OC)c(OC)c4)nc3n2)cc(OC)c1OC,56%
15,COc1ccc(NC(=O)C2=NN(CC(=O)Nc3cccc(OC)c3)C(=O)CC2)cc1,-12%
16,Nc1ccc2c(c1)Oc1cc(N)ccc1OCCOCCOCCO2,-10%
17,Cc1cc(CS(=O)(=O)NCCOc2ccc(Cl)cc2)on1,2%
18,COCCCN1CC(=O)N[C@@H]2CN(C(=O)CCc3cccnc3)CC[C@@H]2OCc2cccc(c2)Oc2cc(ccc2OC)C1,14%
19,CCN(CCO)S(=O)(=O)c1ccc2c(c1)CCO2,-7%
20,O=C(O)C1CC=CCC1C(=O)N1CCCCCC1 (stereo not drawn),2%
21,COC[C@H](NCCc1cc(F)cc2c1OCOC2)C1CC1,63%
22,Cc1n(CC(=O)c2ccccc2)c2ccccc2[n+]1CC(=O)c1ccccc1,68%
23,O=C(C1CCCC2CCCCC21)N1CCN(c2ncccn2)CC1 (stereo not drawn),-8%
24,CC(=O)N(c1ccccc1)[C@H]1C[C@@H](C)N(C(=O)C(F)(F)F)c2ccccc21,9%
25,Cc1cccc(C)c1NC(=O)c1cc(-c2cccc3ccccc23)[nH]n1,2%

row,SMILES,% Inhibition
1,Cc1nc(C)c(CN2C(=O)C3CCCCC3C2=O)s1 (stereo not drawn),-2%
2,O=C(NC[C@H](O)c1ccc(Cl)s1)c1ccsc1,1%
3,CCN(CC)c1ncnc(N(C)Cc2ccccc2)c1N,2%
4,O=C(Cn1c(=O)n(Cc2nc(-c3ccccc3)no2)c(=O)c2ccccc21)Nc1cccc(Cl)c1,5%
5,CN1CCC[C@H](C(=O)Nc2nc(C3CC3)cs2)C1,-12%
6,CC(C)[C@@H]1CCc2ccccc2N1Cc1nc(N)nc(N(C)C)n1,-4%
7,Cn1ccnc(N[C@@H](COc2ccccc2F)c2ccccc2)c1=O,-7%
8,COc1ccc(-c2nccn3cc(C(=O)N4CCN(c5cccc(OC)c5)CC4)nc23)cc1,-6%
9,COCCN(Cc1nc(C(=O)NC(C)C)cs1)C(=O)Nc1ccc(C(C)C)cc1,4%
10,O=C(O)c1nccc(C(F)(F)F)c1Cl,-19%
11,Cc1cc(C)nc(-n2nc(-c3ccc(Cl)cc3)c3c2NC(=O)C[C@@H]3c2ccc3c(c2)OCO3)n1,-7%
12,Cc1nc(-c2ccc(C(F)(F)F)cc2)nc(N2CCN(C(=O)c3cc(C(F)(F)F)cc(C(F)(F)F)c3)CC2)c1C(C)C,-2%
13,CC1=CCN(C(=O)Nc2nccs2)CC1,7%
14,Cc1nc(N2CCC(C)CC2)ncc1-c1cc(=O)[nH]c(Nc2ccccc2)n1,-16%
15,CC(C)c1cc(=O)n(Cc2ccccc2Cn2cnc(C(C)C)cc2=O)cn1,-3%
16,COc1nc(N2[C@@H]3CC[C@H]2C[C@@H](OC)C3)ncc1F,62%
17,COc1ccc(C(=O)Cn2nc(C)cc2C)cc1,-4%
18,CCn1cnnc1C1CCN([C@@H](C)C(=O)Nc2ccccc2C)CC1,-7%
19,Cc1ccc(C(=O)Nc2ccc(N3CCN(c4c(F)c(F)c(F)c(F)c4F)CC3)cc2)c(Cl)c1,10%
20,Cn1ccnc1[C@@H](NC(=O)c1ccnn1C(F)F)C(C)(C)CO,-2%
21,O=C(c1cc(-c2ccccc2)n[nH]1)N1CCC(N2CCc3sccc3C2)CC1,21%
22,O=C(Cc1ccc(Cl)cn1)Nc1ccnn1[C@H]1CCCc2ccccc21,-10%
23,N#CC1CCC(Nc2cnn(-c3ccncc3)c2)CC1 (stereo not drawn),5%
